Compounds with a hit are over-represented: about 2.7% of the library has one in this group of screens.
IDH1 R132H inh – inhibitors of human mutant IDH1 R132H; 390,000 compounds, 0.093% hits; AID 602179; O75874; IDH1-R132H enzyme, NADPH consumption, diaphorase/resazurin fluorescence; Potency, µM (doses to about 76.6 µM), for inactives: at the top dose activity change, negative = inhibition, most hits filed as inhibitors; also: potency is read from the fitted curve at half-maximal effect; % is scaled to controls: 0 for no effect and ±100 for the full control effect; nearly all actives have a fitted effect of over 65% in size
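IDH1-R132H (0.5 ug/mL) preincubated 30 min with compound, then NADPH (0.016 mM) and alpha-KG (2 mM) added; 80 min at RT, pH 7.5. Remaining NADPH coupled via diaphorase/resazurin to fluorescence (540/590 nm); concentration-response curves normalized to no-enzyme control.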
12-LOX inh – blocks human arachidonate 12S-lipoxygenase. P18054. purified 12hLO, xylenol orange hydroperoxide absorbance. Potency, µM (doses to about 108 µM), for inactives: at the top dose activity change, negative = inhibition, hits mostly inhibitors. 580,000 compounds, 1.1% hits. AID 1671190; also: potency is read from the fitted curve at half-maximal effect; % is scaled to controls: 0 for no effect and ±100 for the full control effect
Target sequence (P18054 whole entry, looked up): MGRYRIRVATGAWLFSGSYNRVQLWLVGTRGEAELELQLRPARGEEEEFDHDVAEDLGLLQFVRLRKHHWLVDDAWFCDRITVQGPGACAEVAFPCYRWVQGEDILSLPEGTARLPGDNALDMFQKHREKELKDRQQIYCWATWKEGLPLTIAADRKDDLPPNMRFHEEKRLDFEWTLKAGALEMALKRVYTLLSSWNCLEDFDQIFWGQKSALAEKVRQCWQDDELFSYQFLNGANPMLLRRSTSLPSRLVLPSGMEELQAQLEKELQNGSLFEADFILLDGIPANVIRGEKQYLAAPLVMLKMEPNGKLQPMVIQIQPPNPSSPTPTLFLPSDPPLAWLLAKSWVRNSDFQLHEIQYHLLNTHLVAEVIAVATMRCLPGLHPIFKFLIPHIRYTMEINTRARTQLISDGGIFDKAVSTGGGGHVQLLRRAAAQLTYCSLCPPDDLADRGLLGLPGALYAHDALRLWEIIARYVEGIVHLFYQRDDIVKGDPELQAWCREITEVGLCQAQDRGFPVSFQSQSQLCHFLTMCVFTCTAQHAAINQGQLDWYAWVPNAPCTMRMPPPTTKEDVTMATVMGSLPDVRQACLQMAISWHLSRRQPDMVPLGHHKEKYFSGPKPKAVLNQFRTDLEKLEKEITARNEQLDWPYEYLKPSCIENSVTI
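Hydroperoxide product was detected by ferrous iron/xylenol orange as the 573 to 405 nm absorbance ratio. Arachidonic acid at 40 uM (final) was turned over for 30 min at room temperature by 150 nM human 12hLO, pH 7.0 Hepes buffer, after 15 min compound preincubation.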
Nrf2 activator – Nrf2 pathway activation. AREc32 ARE-luciferase reporter (MCF7-derived line), luminescence, 24 h. Potency, µM (doses to about 46.1 µM), for the others: at the highest dose activation, usual class: activators. 410,000 compounds, 0.31% hits; also: potency is read from the fitted curve at half-maximal effect; % of control where 0% means no effect; nearly all actives have a fitted effect of over 65% in size
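Cells of the AREc32 ARE-luciferase line are plated in OPTI-MEM containing 5% FBS and left overnight at 37 deg C. Compounds are pinned in, incubation continues 24 hr, and firefly luciferase signal is then measured.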
A549 viability – counter-screen for Nrf2 inhibitors: cytotoxicity in A549 cells | A549 ARE-Fluc cells, CellTiter-Fluor viability, 18-24 h | Potency, µM (doses to about 46 µM), for inactives: at the highest dose activity change, negative = cytotoxicity, hits mostly inhibitors | 390,000 compounds, 0.16% hits; also: potency is read from the fitted curve at half-maximal effect; % is scaled to controls: 0 for no effect and ±100 for the full control effect
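A549 ARE_Fluc cells in 5% FBS OPTI-MEM were exposed to compounds in concentration-response for 18-24 h at 37 deg C. Viability was read by CellTiter-Fluor fluorescence (Ex 405/Em 525) after 30 min, before the luciferase read.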
Nrf2 block – inhibitors of Nrf2 signaling. AID 504444. Potency, µM (top dose mostly 46 µM), inactives show top-dose activity change, negative = inhibition, actives largely listed as inhibitors. 360,000 compounds, 2.1% hits. A549 ARE-Fluc reporter, luciferase luminescence, 18-24 h; also: potency is read from the fitted curve at half-maximal effect; % is scaled to controls: 0 for no effect and ±100 for the full control effect; nearly all actives have a fitted effect of over 60% in size
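In this cell-based qHTS, ARE-driven firefly luciferase in A549 cells reports Nrf2 activity; the luminescent signal after BugLite lysis is the measured value, with a prior CellTiter-Fluor read for cell health.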
LDHA block – LDHA (human) enzyme inhibition. P00338. purified LDHA, NADH/diaphorase-resazurin fluorescence; hits give low values. activity change, % (values are at about 110 or 230 µM). 480,000 compounds, 0.15% hits; in the data active = activity change below about -30%; inconclusive = mostly about -25% to -30%;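 also: plate controls were DMSO wells for no effect and wells without enzyme for full effect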
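Human LDH5 at 2 nM final in Tris HCl pH 7.4 with 0.06 mM NADH and 0.2 mM pyruvate, reacted 5 minutes at room temperature. Remaining NADH coupled via diaphorase/resazurin; resorufin fluorescence read at 0 and 20 minutes, normalized to enzyme-free and DMSO wells.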
Starred values were filed as active, the others as inactive; ? = inconclusive; / = not tested or not shown; [ ] = remark or other dose. Unless noted, calls follow the shape of the dose curve; as a rule, active = well fitted curve in the direction sought with a large enough effect; inconclusive = small, poorly fitted or top-dose-only effect, or another doubt; inactive = no such curve, though single readings can be large; an effect the other way counts as inactive or inconclusive.

SMILES	IDH1 R132H inh	12-LOX inh	Nrf2 activator	A549 viability	Nrf2 block	LDHA block
CSc1oc(-c2ccco2)nc1S(=O)(=O)c1ccc(C)cc1	-2%	?	0%	16%	?	-11
O=C(Nc1ccc(N2CCOCC2)c(S(=O)(=O)Nc2ccccc2Cl)c1)c1ccccc1	-13%	53%	0%	-8%	16µM*	-3
Cc1cccc(NC(=O)Nc2ccc(Oc3c(F)c(F)c(F)c(F)c3F)cc2)c1	0%	-1%	-1%	-4%	4%	1
CCCNC(=O)CNC(=O)Cc1c[nH]c2ccccc12	/	-41%	/	/	/	-2
CCCCn1c(=O)c(CCc2ccccc2)nc2c1c(=O)[nH]c(=O)n2Cc1ccccc1	/	35µM*	/	/	/	3
C/C(=N\NC(=O)c1nnn(-c2nonc2N)c1CN1CCc2ccccc21)c1ccccc1O	5%	2%	-1%	-14%	12µM*	1
Cc1ccc(NC(=O)CSc2nncn2C)c(C)c1	-6%	-25%	0%	-4%	-14%	2
CCOc1cc(C=O)cc(N=Nc2cccc([N+](=O)[O-])c2)c1O	-4%	-4%	10µM*	-12%	3%	-4
CC(C)c1ccc(C(C)NC(=S)NC2CCCCC2)cc1 (stereo not given)	-4%	?	0%	9%	18µM*	-1
CCCCCCCCOc1ccc(-c2ccc(CCCCCCCC)cn2)cc1F	/	5%	/	/	/	-3
CC(C)CC(NC(=O)c1ccc(Cl)cc1)C(=O)OCC(=O)c1ccc2c(c1)NC(=O)CO2 (stereo not given)	-4%	10%	0%	21µM*	16µM*	-8
S=C(NCCN1CCOCC1)N1CCN(c2cccc(Cl)c2)CC1	20%	5.6µM*	2%	-12%	?	-21
COc1ccc(OC)c(C2CC(=O)c3c([nH]c(C(=O)OCc4ccc(C)cc4)c3C)C2)c1 (stereo not given)	-18%	?	-1%	-3%	-2%	-3
Cc1ccc(COC(=O)CSc2cnc3ccccc3n2)cc1	/	-5%	/	/	/	-2
O=C(CCS(=O)(=O)c1nc(-c2cccs2)cc(C(F)(F)F)n1)Nc1ccc(OC(F)(F)F)cc1	?	?	?	-1%	6%[9.27 µM]	19
C=CCn1c(CSCc2ccccc2)nnc1SCC(=O)N1CCN(c2ccccc2)CC1	7%	-3%	1%	-7%	?	2
O=C(NC(=S)Nc1cccc(NC(=S)NC(=O)c2ccco2)n1)c1ccco1	7%	?	6.3µM*	7%	24%	-6
O=C(c1cc(-c2ccc(F)cc2)n[nH]1)N1CCN(C(=O)c2ccc(Br)o2)CC1	/	-7%	/	/	/	-1
CCS(=O)(=O)Nc1ccc(-c2cc(-c3ccccc3)c3cc(C)ccc3n2)cc1	0%	-25%	7%	?	23µM*	0
Cc1ccc(NC(=O)CNc2ccc(Cl)c(Cl)c2)cc1S(=O)(=O)N(C)C	7%	-20%	-1%[9.22 µM]	?	12µM*	3
CC(=O)Nc1ccc(NC(=O)CN(C)S(=O)(=O)c2ccc3c(c2)CCC(=O)N3)cc1	-20%	3%	-1%	-3%	-2%	-6
Cc1[nH]c2ccc(F)cc2c1CCN(Cc1ccncc1)C(=S)NC(C)(C)C	/	14%	/	/	/	1
CNc1nc(Nc2ccc(C)c(C)c2)c2cnn(C)c2n1	/	6%	/	/	/	-5
CCOC(=O)c1c(C)[nH]c(C(=O)CN2C(=O)NC(C)(c3ccc4ccccc4c3)C2=O)c1C (stereo not given)	9%	-15%	2%	-19%	26µM*	-2
Cc1cc(-c2ccc(C(C)C)c(S(=O)(=O)N3CCOc4ccccc43)c2)on1	14%	-8%	1%	9%	21µM*	0
SMILES	IDH1 R132H inh	12-LOX inh	Nrf2 activator	A549 viability	Nrf2 block	LDHA block
Cc1ccc2c(c1)c1c(n2CC(O)CNC(CO)(CO)CO)CCCC1 (stereo not given)	3%	2%	2%	7%	-3%	-1
O=C(COc1ccccc1)Nc1ccc(-c2nnc3n2CCCC3)cc1	/	28µM*	/	/	/	/
COCCn1c(-c2ccccc2Cl)n[nH]c1=S	/	?	/	/	/	-4
CCCCNc1nc(-c2ccc(NC(C)=O)cc2F)cs1	/	?	/	/	/	11
Nc1c(C(=O)Nc2nc3ccccc3s2)sc2nc(-c3cccs3)ccc12	-7%	/	?	?	21µM*	-17
CC[C@H](C)[C@H]1O[C@]2(CC[C@@H]1C)C[C@@H]1C[C@@H](CC=C(C)[C@@H](O[C@H]3C[C@H](OC)[C@@H](O[C@H]4C[C@H](OC)[C@@H](O)[C@H](C)O4)[C@H](C)O3)[C@@H](C)C=CC=C3CO[C@@H]4[C@H](O)C(C)=C[C@@H](C(=O)O1)[C@]34O)O2	-10%	/	5%	23µM*	5.8µM*	-1
COc1ccc(C2=NN3C(C2)c2cccc(OC)c2OC32CCN(C(C)=O)CC2)c(OC)c1 (stereo not given)	/	?	/	/	/	4
Cc1ccc(-c2nnn(CC(=O)N3N=C(c4ccc(Cl)cc4)CC3c3ccco3)n2)cc1 (stereo not given)	/	?	/	/	/	-5
COc1ccccc1NS(=O)(=O)c1cc(NC(C)=O)ccc1N1CCCCC1	-5%	?	0%	-1%	?	0
C=CCn1c(SCc2c(C)noc2C)nc2sc3c(c2c1=O)CCCCC3	1%	0%	-1%	-28%	16µM*	-2
CCOc1ccc(Nc2nc3c(S(=O)(=O)c4ccc(CC)cc4)nnn3c3ccsc23)cc1	/	-25%	/	/	/	-20
CCCCNC(=O)Cc1csc2nc(C)c(-c3cc(C)n(-c4cccc(Cl)c4)n3)c(=O)n12	/	40µM*	/	/	/	/
Cc1ccc(OCCCOc2ccc(Cl)cc2/C=N/NC(=O)c2ccccc2)c(C)c1	/	-1%	/	/	/	6
Cc1ccc(NC(=S)/N=C(\N)Nc2nc(C)c3cc(C)ccc3n2)c(C)c1	-3%	?	8%	-1%	?	-2
COC(=O)C1=C(C(=O)OC)[C@@H]2N(C)c3ccccc3[C@@]23C[C@@H](C(=O)OC)N(C(=O)c2cc(C)oc2C)C3=N1	-1%	/	-1%	-29%	18µM*	-2
O=C(Nc1cccc(C(F)(F)F)c1)c1cc(-c2ccc[nH]2)n[nH]1	/	16µM*	/	/	/	/
N#C/C(=C/c1ccc2c(c1)OCCO2)c1ccccn1	/	?	/	/	/	8
Oc1ccc(C2=Nn3c(nnc3-c3ccco3)SC2)cc1O	-1%	7.1µM*	6%	-21%	?	14
Cc1nc(C)c(CC(=O)Nc2nnc(C)s2)c(=O)[nH]1	/	-1%	/	/	/	6
CCN(CC)CCOc1ccc2c(c1)C(=NO)c1cc(OCCN(CC)CC)ccc1-2	0%	?	3%	8.2µM*	?	0
O=C(CCl)N1N=C(c2ccco2)CC1c1ccco1 (stereo not given)	-4%	?	16µM*	1%	17%	15
CCn1c(=O)c2c(nc(-n3nc(C)cc3C)n2Cc2c(Cl)cccc2Cl)n(C)c1=O	/	-16%	/	/	/	7
O=C(Cc1ccc(N(Cc2ccc(F)cc2)C(=O)c2ccco2)cc1)NCc1ccc(F)cc1	/	32µM*	/	/	/	/
Cc1ccc(CNC(=O)C2(CC(=O)NC(C)(C)C)CCCC2)cc1	/	-24%	/	/	/	0
O=C(Nc1ccc(S(=O)(=O)C(F)F)cc1)c1ccc2c(=O)n3c(nc2c1)CCC3	7%	-21%	2%	-10%	15µM*	1

Bioassay records: PubChem BioAssay, National Center for Advancing Translational Sciences (NCATS)
